According to paper PMC4336329 (PLoS ONE, 2015):
Among all 310,000 compounds or so, about 14,000 (4.5%) showed an effect of 50% or more. The effect is printed as a negative number. For the sample, strong results were picked, then their nearest neighbours and some compounds at random.

These compounds were tested against human ether-à-go-go-related gene (hERG) potassium channel (human, UniProt Q12809) (assay: primary screen, population patch clamp on CHO cells stably expressing hERG; higher = less effect of the substance).
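Also: peak tail current of the secondary pulse compared with the same well before compound.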

Sequence of human ether-à-go-go-related gene (hERG) potassium channel (Q12809 whole entry, looked up): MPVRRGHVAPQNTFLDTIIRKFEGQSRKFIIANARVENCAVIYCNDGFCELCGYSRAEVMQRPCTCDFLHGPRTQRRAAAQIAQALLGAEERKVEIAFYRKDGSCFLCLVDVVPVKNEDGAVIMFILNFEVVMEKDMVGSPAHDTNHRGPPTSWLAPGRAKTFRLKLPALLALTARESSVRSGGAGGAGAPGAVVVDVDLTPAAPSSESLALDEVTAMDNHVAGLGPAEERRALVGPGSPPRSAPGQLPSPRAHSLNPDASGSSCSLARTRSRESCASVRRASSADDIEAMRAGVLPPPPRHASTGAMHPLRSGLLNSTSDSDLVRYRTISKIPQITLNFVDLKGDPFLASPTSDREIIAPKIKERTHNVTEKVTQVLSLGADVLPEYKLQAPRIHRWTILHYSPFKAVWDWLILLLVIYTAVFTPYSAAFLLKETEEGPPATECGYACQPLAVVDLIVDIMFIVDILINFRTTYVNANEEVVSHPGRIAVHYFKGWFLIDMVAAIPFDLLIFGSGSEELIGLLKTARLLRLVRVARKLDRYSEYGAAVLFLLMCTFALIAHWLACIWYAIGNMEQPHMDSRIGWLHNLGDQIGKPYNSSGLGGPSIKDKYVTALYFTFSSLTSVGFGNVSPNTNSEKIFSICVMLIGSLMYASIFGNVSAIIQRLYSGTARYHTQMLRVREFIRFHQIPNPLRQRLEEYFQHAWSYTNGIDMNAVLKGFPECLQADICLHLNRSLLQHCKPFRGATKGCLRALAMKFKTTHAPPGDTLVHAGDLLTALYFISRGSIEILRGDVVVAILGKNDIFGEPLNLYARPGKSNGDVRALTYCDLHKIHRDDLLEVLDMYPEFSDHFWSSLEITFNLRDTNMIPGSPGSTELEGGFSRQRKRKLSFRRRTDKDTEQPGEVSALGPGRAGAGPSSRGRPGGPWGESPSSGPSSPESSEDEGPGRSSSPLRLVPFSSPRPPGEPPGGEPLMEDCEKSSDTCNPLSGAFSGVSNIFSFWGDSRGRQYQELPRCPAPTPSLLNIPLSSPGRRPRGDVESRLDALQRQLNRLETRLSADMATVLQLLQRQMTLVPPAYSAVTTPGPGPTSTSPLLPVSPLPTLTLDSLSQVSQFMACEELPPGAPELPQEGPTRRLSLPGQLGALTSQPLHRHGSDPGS

| SMILES | hERG current change (%, negative = inhibition) at 10uM [%] |
| --- | --- |
| Cc1ccc(-n2c(SCC(N)=O)nnc2-c2ccccn2)cc1C | 8.79 |
| CCOc1cccc(OCCOCCN(C)C)c1.O=C(O)C(=O)O | 0.719 |
| COCC(C)OC(=O)c1c(N)n(CCCN2CCOCC2)c2nc3ccccc3nc12 (centres unmarked) | -9.69 |
| CCS(=O)(=O)c1nc(S(=O)(=O)c2ccc(Cl)cc2)c(N2CCC3(CC2)OCCO3)s1 | -51.5 |
| CN(CC(=O)NCc1ccc2c(c1)OCO2)S(=O)(=O)c1ccc(F)cc1 | -8.53 |
| Cc1c(Nc2nc(C(F)(F)F)nc3ccccc23)c(=O)n(-c2ccccc2)n1C | -1.37 |
| COc1cc(C(=O)NC(=S)Nc2ccc3c(c2)OCO3)cc(OC)c1OC | 12.1 |
| CC(=O)N1CCN(CC(O)Cn2c3ccccc3c3ccccc32)CC1 (centres unmarked) | 7.81 |
| COc1ccccc1N1CCN(C(=O)c2cc3cc(F)ccc3[nH]2)CC1 | 15.8 |
| CCOC(=O)c1c(C)nc2c(C)cccn12 | -6.9 |
| Cc1cccc(NC(=O)c2ccc(-c3ccccc3[N+](=O)[O-])o2)c1 | -55.2 |
| CCOC(=O)N1CCN(C(=O)c2cnc3n(c2=O)CCS3)CC1 | 7.34 |
| O=C(/C=C/c1ccccc1)N/C(=C/c1ccccc1)C(=O)N1CCOCC1 | -58.8 |
| CCc1nnc(NC(=O)CSc2nc3cc(OC)c(OC)cc3cc2C)s1 | 5.07 |
| C=CCc1ccccc1OCC(O)CN1CCOCC1 (centres unmarked) | 13.1 |
| Cc1ccc(C(CNS(=O)(=O)c2ccc(F)cc2C)N2CCN(C)CC2)cc1 (centres unmarked) | -57 |
| COc1ccccc1CNCc1ccc(OC)c(OC)c1OC.O=C(O)C(=O)O | -8 |
| CC1=C(C(=O)Nc2ccccn2)C(c2ccc(N(C)C)cc2)n2ncnc2N1 (centres unmarked) | -62.7 |
| CCCCC(CC)C(=O)Nc1cc(C(=O)NCCC)ccc1N1CCC2(CC1)CC(c1cccc(Br)c1)=NO2 (centres unmarked) | -7.85 |
| Cc1ccc(CN2CCC(n3nccc3NC(=O)c3ccccc3C)CC2)o1 | -25.9 |
| O=C(Cn1c2ccc(F)cc2c2nc3n(c(=O)c21)CCS3)Nc1ccccc1C(F)(F)F | 15.6 |
| O=C1OC2(CCCCC2)OC(=O)C1=CNc1nccs1 | 3.3 |

| SMILES | hERG current change (%, negative = inhibition) at 10uM [%] |
| --- | --- |
| O=C(CN1CCN(C(=O)c2ccccc2)CC1)Nc1cc(S(=O)(=O)N2CCCC2)ccc1Cl | -32.8 |
| Cc1nn(-c2ccccc2)c(C)c1C(=O)NCc1ccccc1F | 3.78 |
| O=C(CCCc1nc2ccccc2s1)N1CCN(S(=O)(=O)c2cccs2)CC1 | -11.9 |
| COC(=O)c1cccc(NC(=O)CSc2nnc(COc3ccc(C#N)cc3)n2-c2ccccc2)c1 | -73.5 |
| Cc1ccc(N(C(=O)c2cc3ccccc3oc2=O)C2C=CS(=O)(=O)C2)cc1 (centres unmarked) | -6.15 |
| Cc1ccccc1C(=O)N1CCCC(N2CCN(Cc3ccc4c(c3)OCO4)CC2)C1 (centres unmarked) | -11.7 |
| CCCn1c(SCC(=O)NCc2ccccc2)n[nH]c1=O | 7.49 |
| O=C(CN1CCCCCC1)Nc1ccc(Cl)cc1F | -2.05 |
| CC1=Nn2c(nnc2-c2ccco2)SC1 | -3.87 |
| CCc1ccc(C2=NN(CCC(=O)N3CCC4(CC3)OCCO4)C(=O)CC2)cc1 | -10.3 |
| CC1CCCCC1NC(=O)CN1CCC(NC(=O)c2ccc([N+](=O)[O-])cc2)CC1 (centres unmarked) | 2.55 |
| Cc1ccc(CN(CC(=O)NCc2ccccn2)S(=O)(=O)c2ccccc2)cc1 | -23.9 |
| Cc1noc(C)c1C(=O)OC(C)C(=O)N1CCc2ccccc21 (centres unmarked) | 4.27 |
| CN(C)CCNc1oc(/C=C/c2ccccc2)nc1C#N | -29.2 |
| CCOc1cccc(N2C(=O)CC(N3CCN(c4nc5ccccc5s4)CC3)C2=O)c1 (centres unmarked) | 5.09 |
| CCCCc1cc2c(cc1NC(=O)CN1CCCCC1)OCCO2.Cl | 3.82 |
| Cc1ccc(S(=O)(=O)N2CCC(C(=O)Nc3ccc(S(=O)(=O)N4CCCC4)cc3)CC2)cc1 | -10.6 |
| Cc1cc(C(=O)OCC(=O)Nc2nc(-c3ccccc3)cs2)c(C)o1 | 15.8 |
| CC(=O)Nc1ccc(C(=O)NCCN2CCOCC2)cc1 | 15.8 |
| CC(=O)Nc1nc(C)c(-c2nc3ccc([N+](=O)[O-])cc3[nH]2)s1 | 13.9 |
| O=C(Nc1ccc(Br)cc1)C1CCN(C(=O)c2ccco2)CC1 | -14 |
| CCCCCCOC(=O)c1ccc(NC(=O)c2cc(OC)c(OC)c(OC)c2Br)cc1 | 5.84 |

| SMILES | hERG current change (%, negative = inhibition) at 10uM [%] |
| --- | --- |
| O=C(Nc1ccc2ccccc2c1)N1CCN(c2ncccc2C(F)(F)F)CC1 | -7.58 |
| CCc1ccc(NS(=O)(=O)c2c(C)noc2C)cc1 | -10.3 |
| COc1ccc(CN(C)CC(=O)Nc2ccc(N3CCOCC3)cc2)cc1OC | -7.84 |
| Cn1c(CN2CCCCC2)nc2cc(NS(=O)(=O)c3ccc(Cl)cc3)ccc21 | -62.5 |
| Cc1cccc(CN2CCc3c(OCC(=O)NCc4ccco4)cccc3C2=O)c1 | -51.2 |
| COc1ccc(NS(=O)(=O)c2ccc(N3CCCC3)c(NC(=S)Nc3cccc(S(=O)(=O)N(C)C)c3)c2)cc1 | 18.1 |
| CCOc1ccc2oc(C(=O)NC(C)(C)CC)c(C)c2c1 | -3 |
| COc1cc(CCC(=O)Nc2cc(Cl)ccc2N2CCN(C)CC2)cc(OC)c1OC | -10.2 |
| CN(Cc1ccccc1)C(=O)C1CCN(S(=O)(=O)c2ccc(-n3cnnn3)cc2)CC1 | -75.2 |
| CC(=O)c1c(C)[nH]c(C(=O)NCCC2=CCCCC2)c1C | 4.77 |
| CCC(C)(C)n1nnnc1C(c1ccc(OC)c(OC)c1)N1CCN(c2ccccc2)CC1 (centres unmarked) | -39.5 |
| O=C(Nc1ccccc1)N1CCCc2ccccc21 | -79.2 |
| COCCCn1c(SCC(=O)Nc2cccc(C(=O)OC)c2)nnc1-c1ccncc1 | -15.8 |
| O=[N+]([O-])c1ccccc1/C=C/C=N/Nc1nc(N2CCCCC2)nc(N2CCCCC2)n1 | -12.2 |
| Cc1cc(C(=O)N2CCCC(N3CCN(c4ccccc4C)CC3)C2)n(C)n1 (centres unmarked) | -88.8 |
| CC(C)NS(=O)(=O)c1ccc(NCCCn2ccnc2)c([N+](=O)[O-])c1 | -1.68 |
| CCOC(=O)c1cnc2ccc(C(=O)OC)cc2c1NCCCN1CCOCC1 | -60.5 |
| Cc1cccc(C(=O)O/N=C2/CC3CCC2(C)C3(C)C)c1 (centres unmarked) | -11 |
| COc1ccc(-c2nc(CN3CCN(Cc4cccc(Cl)c4)CC3)c(C)o2)cc1 | -33.1 |
| CSc1ccc(CN2CCN(CC=C(C)C)C(CCO)C2)cc1 (centres unmarked) | -46.2 |
| O=C(COC(=O)c1ccc([N+](=O)[O-])o1)Nc1cccc(S(=O)(=O)N2CCCCC2)c1 | -56.6 |
| O=C(CSc1nc2ccccc2c(=O)n1-c1ccccc1)NCc1ccco1 | -15.1 |

| SMILES | hERG current change (%, negative = inhibition) at 10uM [%] |
| --- | --- |
| COc1ccccc1CN1C[C@@H]2C[C@@H](c3ccccc3C)N3CCC[C@@]23C1=O | 17.4 |
| COc1ccc(N2CCN(C(=O)COc3ccc4c(C)cc(=O)oc4c3)CC2)cc1 | -16.5 |
| O=C(Nc1ccccc1)Nc1ccncc1 | 6.4 |
| COc1cccc(CNC(=O)CCNS(=O)(=O)c2ccc(Br)s2)c1 | -10.2 |
| CC(=O)C1=C(O)C(=O)N(c2cccc(Br)c2)C1c1ccc(Br)cc1 (centres unmarked) | 15.8 |
| CC(C)OCCCNC(=O)C1CCC(CNS(=O)(=O)c2ccccc2)CC1 (centres unmarked) | -7.62 |
| COc1ccc(S(=O)(=O)N2CCC3(CC2)OCCN3S(=O)(=O)c2cccs2)cc1 | -23.8 |
| O=C(N=C1SC2CS(=O)(=O)CC2N1c1ccccc1F)C1CCCCC1 (centres unmarked) | 8 |
| CNC(=S)NNC(=O)c1cc(C(C)(C)C)nn1Cc1ccc(F)cc1 | 14.6 |
| O=C(C[n+]1ccc(C(=O)c2ccccc2)cc1)Nc1ccc(C(F)(F)F)cc1.[Cl-] | -11.6 |
| Cc1sc(NC(=O)c2ccco2)c(C(c2ccc(F)cc2)N2CCN(C)CC2)c1C (centres unmarked) | -68.1 |
| CCOC(=O)Nc1cccc(NC(=O)c2ccccc2F)c1 | 7.84 |
| CC(=O)N1CC(C)Oc2ccc(S(=O)(=O)Nc3ccc(Cl)cn3)cc21 (centres unmarked) | 3.04 |
| Cc1cc2oc(C(=O)Nc3c(C)n(C)n(-c4ccccc4)c3=O)c(C)c2cc1C | -24 |
| COc1cc(C(=S)N2CCOCC2)ccc1OC(=O)c1cc(OC)c(OC)c(OC)c1 | 21.8 |
| COc1ccc(S(=O)(=O)N2CCC3(CC2)OCCN3S(=O)(=O)c2ccc(OC)cc2)cc1 | -24.1 |
| CCCCN1C2CCCC1CC(NC(=O)c1cccc(OC)c1)C2 (centres unmarked) | -19.3 |
| Cc1ccc(-c2c(C(=O)N(C)Cc3ccccc3)oc(=O)c3ccccc23)cc1 | -52.5 |
| COc1ccc(-c2c[n+]3c(n2-c2ccccc2)SCC3)cc1.[Br-] | -45.7 |
| C=C(C)COc1ccc(-c2[nH]ncc2Oc2ccccc2OC)c(O)c1 | -55.2 |
